Records with an inconclusive call do not appear. Calls of active or inactive are those of the source. Unless noted, the call rests on the fitted dose curve; in most records, active means well fitted curve in the direction sought with a large enough effect in the repeat runs; inconclusive means weak or mixed curves; inactive means no such curve, though single readings can be large; an effect the other way counts as inactive or inconclusive.
Columns and labels:
[1] = qHTS assay to identify small molecule antagonists of the sonic hedgehog signaling (Shh) pathway (AID 1259369; calls by dose curve; further: nearly all actives have a fitted effect of over 45% in size)
Outline: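 Cells are plated and held 4hr at 37 C, compounds (DMSO) are pinned in, conditioned medium is added to stimulate the pathway, and after 24hr luciferase reagent is added for 30min before luminescence is read.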

[2] = biological target: Estrogen receptor beta (Homo sapiens) (UniProt Q92731); assay: qHTS assay to identify small molecule agonists of the estrogen receptor beta (ER-beta) signaling pathway (AID 1259377; active means well fitted activation curve with a large enough effect in the signal ratio in the repeat runs, not every such curve was filed as active; the % refers to the signal ratio)
Outline: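 Read-out: beta-lactamase FRET fluorescence. Cell line: ER-beta-UAS-bla HEK293T in 2% charcoal-stripped FBS. Exposure: 16 hr at 37C. Substrate step: 2 h at room temperature.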

[3] = biological target: Estrogen receptor beta (Homo sapiens) (UniProt Q92731); assay: qHTS assay to identify small molecule antagonists of the estrogen receptor beta (ER-beta) signaling pathway (AID 1259378; active means well fitted inhibition curve with a large enough effect in the signal ratio in the repeat runs, not every such curve was filed as active; the % refers to the signal ratio)
Outline: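 Antagonist mode: compounds added to beta-lactamase reporter HEK293T ER-beta-UAS cells stimulated with E2 (1nM final), 16 hr at 37C. LiveBLAzer B/G FRET substrate, 2 hours room temperature, fluorescence read-out.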

[4] = qHTS assay to identify small molecule agonists of the androgen receptor (AR) signaling pathway in the presence of an antagonist - cell viability counter screen (AID 1259379);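 further: MDA-kb2 human breast cancer cells carrying an MMTV luciferase reporter; series mostly up to about 92 µM; nearly all actives have a fitted effect of over 25% in size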
Outline: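 Cytotoxicity is assessed by CellTiter-Fluor in MDA-kb2 cells carrying an MMTV-driven luciferase reporter. Cells receive 3.0uM nilutamide plus compounds at 15 concentrations and incubate 16 hr at 37C without CO2 before fluorescence reading.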

[5] = qHTS assay to identify small molecule agonists of the estrogen receptor beta (ER-beta) signaling pathway - cell viability counter screen (AID 1259380); further: nearly all actives have a fitted effect of over 30% in size
Outline: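 Cytotoxicity is measured in parallel with the reporter screen: after 16 hr compound exposure at 37C and a 2 hr LiveBLAzer step, CellTiter-Glo is added to the same ER-beta-UAS-bla HEK293T wells and luminescence read after 30 min.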

[6] = biological target: Androgen receptor (Homo sapiens) (UniProt P10275); assay: qHTS assay to identify small molecule agonists of the androgen receptor (AR) signaling pathway in the presence of an antagonist (AID 1259381; calls by dose curve; further: nearly all actives have a fitted effect of over 15% in size)
Outline: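 Agonist-mode confirmation screen: human MDA-kb2 cells stably expressing luciferase under an MMTV promoter bearing AR and GR response elements, co-treated with 3.0uM nilutamide (final). Luminescence measured after 16hr compound incubation.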

[7] = qHTS assay to identify small molecule antagonists of the estrogen receptor beta (ER-beta) signaling pathway - cell viability counter screen (AID 1259382);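 further: HEK293T cells carrying ER-beta-UAS-bla reporter stimulated with estradiol; series mostly up to about 92 µM; nearly all actives have a fitted effect of over 55% in size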
Outline: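 Cytotoxicity counter screen multiplexed with the beta-lactamase antagonist assay: GripTite HEK293T ER-beta-bla cells were treated 16 hr with test chemicals in the presence of 1nM 17-beta-estradiol, and viability was measured by CellTiter-Glo.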

[8] = biological target: Estrogen receptor (Homo sapiens) (UniProt P03372); assay: qHTS assay to identify small molecule agonists of the estrogen receptor alpha (ER-alpha) signaling pathway in the presence of an antagonist (AID 1259383; calls by dose curve; further: top concentration of the series differs between compounds; nearly all actives have a fitted effect of over 15% in size)
Outline: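 Agonist-mode confirmation in the presence of the ER antagonist ICI-182,780 at 10.0nM final. Breast-derived VM7Luc4E2 reporter cells were exposed to compounds for 22hr, and ERE-driven luciferase was quantified by luminescence.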

[9] = qHTS assay to identify small molecule agonists or antagonists of the thyroid stimulating hormone receptor (TSHR) signaling pathway - wild type cell line counter screen (AID 1259384; calls by dose curve)
Outline: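 Counter screen in untransfected Hek293: compounds (15-point titration, triplicate) plus phosphodiesterase inhibitor Ro20-1724 added after 18 h plating; 30 min RT. Intracellular cAMP via competitive d2/cryptate immunoassay, 1 h incubation.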

[10] = biological target: Thyrotropin receptor (Homo sapiens) (UniProt P16473); assay: qHTS assay to identify small molecule antagonists of the thyroid stimulating hormone receptor (TSHR) signaling pathway (AID 1259385; calls by dose curve; further: nearly all actives have a fitted effect of over 20% in size)
Outline: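 Antagonist mode: compound-treated TSHR-expressing HEK293 cells were stimulated with 1.5 ng/mL TSH (final) in presence of Ro20-1724 for 30 min at RT. HTRF cAMP detection after 1 h; each compound tested at 15 concentrations, triplicate.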

[11] = biological target: Progesterone receptor (Homo sapiens) (UniProt P06401); assay: qHTS assay to identify small molecule agonists of the progesterone receptor (PR) signaling pathway (AID 1346784; calls by dose curve; further: nearly all actives have a fitted effect of over 30% in size)
Outline: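 Compounds were tested for PR agonism in HEK 293T cells bearing a beta-lactamase gene under UAS control. Treatment lasted 16 hr at 37C; signal came from fluorescence of a FRET substrate.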

[12] = biological target: Progesterone receptor (Homo sapiens) (UniProt P06401); assay: qHTS assay to identify small molecule antagonists of the progesterone receptor (PR) signaling pathway (AID 1346795; active means well fitted inhibition curve with a large enough effect in the signal ratio in the repeat runs, not every such curve was filed as active; the % refers to the signal ratio)
Outline: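 In HEK293T cells bearing the PR-UAS-bla reporter, compound effects on promegestone-driven (1 nM) beta-lactamase expression are assessed after 16 hr using a fluorescent FRET substrate incubated 2 hr at room temperature.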

[13] = qHTS assay to identify small molecule agonists of the progesterone receptor (PR) signaling pathway - cell viability counter screen (AID 1346799; calls by dose curve; further: nearly all actives have a fitted effect of over 45% in size)
Outline: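 Here, 3,000 PR-UAS-bla HEK293T cells per well were treated with compounds for 16 hr after a 6 hr preincubation at 37C and 5% CO2; cell viability is the CellTiter-Glo luminescence signal.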

[14] = qHTS assay to identify small molecule antagonists of the TGF-beta/Smad signaling pathway - cell viability counter screen (AID 1346824); further: nearly all actives have a fitted effect of over 50% in size
Outline: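 Cytotoxicity counter-screen run in the same wells as the beta-lactamase Smad reporter read: CellTiter-Glo luminescence after 30 min at room temperature. HEK 293T SBE-bla cells had 5 hr compound exposure at 37 C with TGF-beta1 (0.25 ng/mL stock).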

[15] = qHTS assay to identify small molecule agonists of the TGF-beta/Smad signaling pathway - cell viability counter screen (AID 1346829); further: top concentration of the series differs between compounds; nearly all actives have a fitted effect of over 45% in size
Outline: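 Here the cytotoxicity of library compounds is measured in SBE-bla HEK 293T cells treated for 5 hr, using CellTiter-Glo added to wells already read for the beta-lactamase reporter.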

[16] = qHTS assay to identify small molecule agonists of the TGF-beta/Smad signaling pathway (AID 1346859; active means well fitted activation curve with a large enough effect in the signal ratio in the repeat runs, not every such curve was filed as active; the % refers to the signal ratio; further: series mostly up to about 77 µM)
Outline: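 Each well held 4,000 SBE-bla HEK 293T cells incubated overnight before compound addition; 5 hr later the cleavable FRET substrate went on for 2 hr at room temperature, and fluorescence was read at two emissions.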

[17] = qHTS assay to identify small molecule antagonists of the progesterone receptor (PR) signaling pathway - cell viability counter screen (AID 1346798); further: series mostly up to about 92 µM; nearly all actives have a fitted effect of over 50% in size
Outline: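 Following a 4 hr attachment, PR-UAS-bla HEK293T cells in charcoal-stripped FBS medium were exposed to compounds with R5020 for 16 hr; CellTiter-Glo was added and luminescence read after 30 min at room temperature.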

[18] = biological target: Thyrotropin-releasing hormone receptor (Homo sapiens) (UniProt P34981); assay: qHTS assay to identify small molecule antagonists of the thyrotropin-releasing hormone receptor (TRHR) signaling pathway (AID 1346877; active means well fitted inhibition curve with a large enough effect in the repeat runs, not every such curve was filed as active; further: series mostly up to about 51 µM)
Outline: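 Antagonism is measured as suppression of the calcium response to 1 nM TRH in TRHR-HEK293 cells that have been dye-loaded for 2 h at 37 °C after overnight plating. Each compound is tested at 15 concentrations in triplicate.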

[19] = biological target: Thyrotropin-releasing hormone receptor (Homo sapiens) (UniProt P34981); assay: qHTS assay to identify small molecule agonists of the thyrotropin-releasing hormone receptor (TRHR) signaling pathway (AID 1346891; calls by dose curve; further: series mostly up to about 58 µM)
Outline: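 Screening of agonists relied on calcium signalling in HEK293 cells expressing human TRHR: dye loading 2 h at 37 °C preceded compound addition and a 3-min fluorescence time course.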

[20] = qHTS assay to identify small molecule agonists of the estrogen receptor alpha (ER-alpha) signaling pathway in the presence of an antagonist - cell viability counter screen (AID 1259386);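 further: series mostly up to about 92 µM; cells exposed to compounds for 22 h at 37 °C before the viability read; nearly all actives have a fitted effect of over 30% in size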
Outline: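 Cytotoxicity was measured in parallel with the ERE-luciferase agonist screen, in the same wells. The cells were VM7Luc4E2, which endogenously express ER-alpha, and treatment was with compounds plus 10.0nM ICI-182,780 for 22hr.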

Measured: Potency

Thyrotropin receptor (Homo sapiens), sequence (P16473 whole entry, looked up): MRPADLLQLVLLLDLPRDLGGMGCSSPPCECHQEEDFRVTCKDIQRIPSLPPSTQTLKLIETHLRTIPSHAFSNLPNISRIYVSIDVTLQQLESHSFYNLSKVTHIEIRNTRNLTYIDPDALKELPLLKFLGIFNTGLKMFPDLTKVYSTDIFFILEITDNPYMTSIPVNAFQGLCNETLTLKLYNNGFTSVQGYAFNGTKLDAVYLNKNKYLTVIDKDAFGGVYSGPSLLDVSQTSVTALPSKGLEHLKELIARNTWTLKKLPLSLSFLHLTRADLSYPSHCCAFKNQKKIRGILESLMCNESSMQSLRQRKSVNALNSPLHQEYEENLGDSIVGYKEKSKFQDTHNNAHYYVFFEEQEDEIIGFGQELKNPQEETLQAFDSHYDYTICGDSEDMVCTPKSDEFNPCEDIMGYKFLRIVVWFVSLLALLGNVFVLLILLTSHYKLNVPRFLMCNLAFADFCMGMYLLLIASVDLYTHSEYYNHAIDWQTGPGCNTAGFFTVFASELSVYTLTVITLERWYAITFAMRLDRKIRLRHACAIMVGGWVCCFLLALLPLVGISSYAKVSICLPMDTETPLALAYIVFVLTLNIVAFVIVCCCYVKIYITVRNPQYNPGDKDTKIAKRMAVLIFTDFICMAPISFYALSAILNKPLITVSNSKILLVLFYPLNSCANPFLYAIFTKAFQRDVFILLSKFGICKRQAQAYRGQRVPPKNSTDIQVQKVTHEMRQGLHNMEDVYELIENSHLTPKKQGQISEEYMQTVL
Progesterone receptor (Homo sapiens), sequence (P06401 whole entry, looked up): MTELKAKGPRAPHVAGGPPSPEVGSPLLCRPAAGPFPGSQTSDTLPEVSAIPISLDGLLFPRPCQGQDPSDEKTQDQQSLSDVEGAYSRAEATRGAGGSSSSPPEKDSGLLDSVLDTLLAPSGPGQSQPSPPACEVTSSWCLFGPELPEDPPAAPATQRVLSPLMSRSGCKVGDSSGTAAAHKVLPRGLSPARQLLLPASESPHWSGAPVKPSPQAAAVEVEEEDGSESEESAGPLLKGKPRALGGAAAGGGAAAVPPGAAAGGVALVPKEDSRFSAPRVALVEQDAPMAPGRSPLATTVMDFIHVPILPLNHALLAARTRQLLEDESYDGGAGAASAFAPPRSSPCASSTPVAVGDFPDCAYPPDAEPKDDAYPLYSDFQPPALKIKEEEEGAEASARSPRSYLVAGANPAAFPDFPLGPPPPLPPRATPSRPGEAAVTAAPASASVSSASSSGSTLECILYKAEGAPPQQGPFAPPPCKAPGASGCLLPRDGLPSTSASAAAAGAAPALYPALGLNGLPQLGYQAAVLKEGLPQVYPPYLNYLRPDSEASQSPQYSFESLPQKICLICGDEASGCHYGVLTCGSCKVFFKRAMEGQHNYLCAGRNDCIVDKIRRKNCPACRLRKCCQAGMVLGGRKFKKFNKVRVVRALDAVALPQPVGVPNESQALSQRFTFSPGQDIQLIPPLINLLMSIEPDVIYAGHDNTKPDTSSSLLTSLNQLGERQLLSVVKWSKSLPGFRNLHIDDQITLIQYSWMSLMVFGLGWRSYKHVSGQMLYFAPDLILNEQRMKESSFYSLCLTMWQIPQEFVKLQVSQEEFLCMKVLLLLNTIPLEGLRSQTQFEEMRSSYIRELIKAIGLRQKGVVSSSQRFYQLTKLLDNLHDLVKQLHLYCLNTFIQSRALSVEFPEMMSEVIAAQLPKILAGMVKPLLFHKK
Estrogen receptor beta (Homo sapiens), sequence (Q92731 whole entry, looked up): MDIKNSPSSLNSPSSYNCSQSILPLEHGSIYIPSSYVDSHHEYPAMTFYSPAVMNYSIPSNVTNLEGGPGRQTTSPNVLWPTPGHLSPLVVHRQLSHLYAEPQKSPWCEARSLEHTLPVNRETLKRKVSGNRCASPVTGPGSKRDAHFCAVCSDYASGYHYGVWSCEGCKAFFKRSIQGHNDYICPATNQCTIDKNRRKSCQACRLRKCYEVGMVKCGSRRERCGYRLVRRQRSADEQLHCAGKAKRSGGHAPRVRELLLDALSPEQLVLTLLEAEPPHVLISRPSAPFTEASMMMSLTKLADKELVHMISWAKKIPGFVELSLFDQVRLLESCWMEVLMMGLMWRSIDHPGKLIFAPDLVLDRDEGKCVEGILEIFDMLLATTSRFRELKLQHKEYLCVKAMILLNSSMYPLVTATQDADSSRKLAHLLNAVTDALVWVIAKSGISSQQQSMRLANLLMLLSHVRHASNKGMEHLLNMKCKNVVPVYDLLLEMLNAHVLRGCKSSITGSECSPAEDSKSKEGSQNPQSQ
Androgen receptor (Homo sapiens), sequence (P10275 whole entry, looked up): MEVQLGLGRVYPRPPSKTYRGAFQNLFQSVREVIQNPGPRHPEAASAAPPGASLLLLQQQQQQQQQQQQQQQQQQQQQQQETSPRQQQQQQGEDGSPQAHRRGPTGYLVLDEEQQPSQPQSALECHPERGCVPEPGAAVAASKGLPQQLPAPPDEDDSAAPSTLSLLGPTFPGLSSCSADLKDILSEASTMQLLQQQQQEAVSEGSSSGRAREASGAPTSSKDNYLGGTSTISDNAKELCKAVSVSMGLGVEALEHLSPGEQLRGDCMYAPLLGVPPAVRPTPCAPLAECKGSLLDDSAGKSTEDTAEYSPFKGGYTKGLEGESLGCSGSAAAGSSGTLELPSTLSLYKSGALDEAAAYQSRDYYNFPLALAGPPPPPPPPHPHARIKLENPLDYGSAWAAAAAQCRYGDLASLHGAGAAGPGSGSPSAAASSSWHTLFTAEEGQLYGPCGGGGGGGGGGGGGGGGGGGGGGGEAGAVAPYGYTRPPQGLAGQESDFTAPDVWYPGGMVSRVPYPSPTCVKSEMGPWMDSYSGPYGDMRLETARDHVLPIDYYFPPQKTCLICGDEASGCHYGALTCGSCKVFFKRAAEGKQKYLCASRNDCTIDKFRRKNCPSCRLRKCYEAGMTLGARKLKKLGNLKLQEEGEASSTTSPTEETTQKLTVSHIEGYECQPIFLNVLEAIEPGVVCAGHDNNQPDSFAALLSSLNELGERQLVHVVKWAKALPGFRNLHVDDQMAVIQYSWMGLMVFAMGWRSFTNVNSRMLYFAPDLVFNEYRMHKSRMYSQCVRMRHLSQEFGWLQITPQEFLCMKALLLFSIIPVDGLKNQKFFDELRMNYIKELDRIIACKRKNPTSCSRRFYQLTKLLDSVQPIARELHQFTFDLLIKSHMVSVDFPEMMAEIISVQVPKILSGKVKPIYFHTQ
Estrogen receptor (Homo sapiens), sequence (P03372 whole entry, looked up): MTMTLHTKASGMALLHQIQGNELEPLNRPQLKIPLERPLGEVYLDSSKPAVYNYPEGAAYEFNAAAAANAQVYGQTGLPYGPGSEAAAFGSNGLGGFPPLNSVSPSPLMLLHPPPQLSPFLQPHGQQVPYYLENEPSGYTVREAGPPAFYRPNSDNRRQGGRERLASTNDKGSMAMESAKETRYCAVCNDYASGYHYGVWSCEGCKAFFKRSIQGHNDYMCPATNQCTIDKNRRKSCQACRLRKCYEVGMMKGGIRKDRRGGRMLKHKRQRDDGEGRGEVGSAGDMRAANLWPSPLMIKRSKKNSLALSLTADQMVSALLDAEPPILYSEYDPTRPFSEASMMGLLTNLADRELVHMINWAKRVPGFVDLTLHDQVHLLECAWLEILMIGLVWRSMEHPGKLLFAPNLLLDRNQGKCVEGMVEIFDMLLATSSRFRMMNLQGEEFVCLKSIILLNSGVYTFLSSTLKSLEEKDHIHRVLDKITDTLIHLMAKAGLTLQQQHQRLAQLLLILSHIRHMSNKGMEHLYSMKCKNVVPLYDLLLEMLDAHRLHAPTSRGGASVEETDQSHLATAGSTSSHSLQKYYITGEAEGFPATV
Thyrotropin-releasing hormone receptor (Homo sapiens), sequence (P34981 whole entry, looked up): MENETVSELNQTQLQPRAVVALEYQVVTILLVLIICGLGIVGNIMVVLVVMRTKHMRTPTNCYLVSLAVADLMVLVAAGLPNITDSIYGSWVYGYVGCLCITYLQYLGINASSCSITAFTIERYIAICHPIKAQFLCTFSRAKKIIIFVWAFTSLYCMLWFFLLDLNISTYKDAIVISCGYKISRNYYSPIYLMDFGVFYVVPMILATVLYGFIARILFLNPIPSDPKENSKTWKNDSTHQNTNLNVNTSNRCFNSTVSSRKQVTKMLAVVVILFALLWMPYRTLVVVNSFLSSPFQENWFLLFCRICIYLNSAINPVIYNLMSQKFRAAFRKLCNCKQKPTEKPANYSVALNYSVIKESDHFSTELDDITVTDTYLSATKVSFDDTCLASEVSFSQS

CCOC(=O)c1cc(=O)c2c(OCC(COc3cccc4oc(C(=O)OCC)cc(=O)c34)OC(=O)[C@@H](N)CCCCN)cccc2o1
not listed: [17] | [18] | [19] | [20]
inactive: all other assays above

O=C1C=CC(=O)O1
not listed: [6] | [11] | [12] | [20]
inactive: all other assays above

CCOc1ccc(OCC)c(Cl)c1
not listed: [6] | [11] | [12]
inactive: all other assays above

CCCC(CCC)(C(=O)OCC)C(=O)OCC
not listed: [14]
inactive: all other assays above

Cc1cccc(C)c1NC(=O)CN1CCCCCC1
not listed: [6] | [11] | [12] | [18] | [19]
inactive: all other assays above

O=C(O)c1cccc(Cl)c1Cl
not listed: [6] | [11] | [12] | [13] | [18] | [19]
inactive: all other assays above

N#Cc1ccc(C(c2ccc(C#N)cc2)n2cncn2)cc1
not listed: [13]
inactive: all other assays above

Cc1nnc(SCC2=C(C(=O)O)N3C(=O)[C@@H](NC(=O)Cn4cnnn4)[C@H]3SC2)s1
not listed: [6] | [14]
inactive: all other assays above

CN(C)Cc1ccccc1
not listed: [8] | [17]
inactive: all other assays above

Cc1cn([C@@H]2O[C@H](CO)[C@@H](O)[C@@H]2F)c(=O)[nH]c1=O
not listed: [6] | [8]
inactive: all other assays above

CCC1(C)NC(=O)NC1=O (stereo unspecified)
not listed: [6] | [8]
inactive: all other assays above

CCCCC1CCC(=O)O1 (stereo unspecified)
not listed: [6]
inactive: all other assays above

Cc1cc(S(=O)(=O)O)c(N)cc1Cl
not listed: [9] | [10] | [11] | [13]
inactive: all other assays above

O=C(Cl)c1cccc([N+](=O)[O-])c1
not listed: [6] | [11] | [12] | [18] | [19]
inactive: all other assays above

CCOc1ccc(NC(N)=O)cc1
not listed: [6] | [13]
inactive: all other assays above
